Several values for one entry are separate records, joined by “and”; a condition that tells them apart may be missing. Equal values may be shown once. Inconclusive results are not listed. Where a call stands in place of a potency, no number is given. More than one record can exist for a structure, and the calls need not agree. Activity calls are given as the source filed them. The call rests on the fitted dose curve.
Tests used:
[1] = Cytotoxicity counterscreen for inhibitors of SARS-CoV-2 cell entry (AID 1645845); further: nearly all actives have a fitted effect of over 50% in size
Outline: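 HEK293-ACE2 cells (Expi293F stably expressing human ACE2) seeded overnight, then compound for 1 h plus 48 h at 37C. Viability as ATP content by luminescence; normalized to wells with cells and media-only wells.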

[2] = Primary qHTS to identify inhibitors of SARS-CoV-2 cell entry (AID 1645846); settings: activity change, negative = inhibition: at 57.1 µM (top of the series) unless noted; further: nearly all actives have a fitted effect of over 45% in size
Outline: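 Entry measured by luciferase signal 48 h after adding SARS-CoV-2-S pseudotyped MLV particles to HEK293-ACE2 cells preincubated 1 h with compounds. Normalisation: bald particles and spike particles.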
Potency means the concentration at half of the fitted maximal effect.

Structure (SMILES)	Potency [1]	Potency [2]	activity change, negative = inhibition [2]	activity change, negative = cytotoxicity [1]
CC(C)C(=O)c1c(C(C)C)nn2ccccc12	inactive	inactive	–	–
COc1ccc(C2CNC(=O)C2)cc1OC1CCCC1 (configuration not stated)	inactive	–	4.15% and -11.8%	–
CCN1CCC[C@H]1CNC(=O)c1cc(S(N)(=O)=O)ccc1OC	inactive	inactive	–	–
NC(CS)C(=O)O (configuration not stated)	inactive	–	-4.89%	–
CCOC(=O)/C=C(C)/C=C/C=C(C)/C=C/c1c(C)cc(OC)c(C)c1C	inactive	–	-11.5%	–
Cc1c(C(C)C)c(=O)n(-c2ccccc2)n1C	inactive	–	-4.29%	–
CCCCCCCC/C=C/C(=O)O	inactive	inactive	–	–
O=C(N[C@H](CO)[C@H](O)c1ccc([N+](=O)[O-])cc1)C(Cl)Cl	inactive	–	2.2%	–
Cc1nnc(NS(=O)(=O)c2ccc(N)cc2)s1	inactive	–	4.32% and -12.1%	–
CCCCCCCCCCCCOCCO	inactive	–	-19.3%	–
CO/N=C(/C(=O)N[C@@H]1C(=O)N2C(C(=O)OCOC(=O)C(C)(C)C)=C(C)CS[C@H]12)c1csc(N)n1	inactive	–	-24.9%	–
O=C(OCC1(COC(=O)c2cccnc2)CCCC(COC(=O)c2cccnc2)(COC(=O)c2cccnc2)C1O)c1cccnc1	inactive	–	-30.1%	–
CC(C)=CCC1C(=O)N(c2ccccc2)N(c2ccccc2)C1=O	inactive	–	-3.84%	–
O=C(O)c1ccccc1S	inactive	inactive	–	–
COc1cc(/C=C/C(=O)O[C@H]2CC[C@]34C[C@]35CC[C@]3(C)[C@@H]([C@H](C)CCC=C(C)C)CC[C@@]3(C)[C@@H]5CC[C@H]4C2(C)C)ccc1O	inactive	inactive	–	–
S=P(N1CC1)(N1CC1)N1CC1	inactive	–	4.21%	–
COc1c(N2C[C@@H]3CCCN[C@@H]3C2)c(F)cc2c(=O)c(C(=O)O)cn(C3CC3)c12	inactive	–	-24.8%	–
CC[N+](CC)(CC)CCOc1cccc(OCC[N+](CC)(CC)CC)c1OCC[N+](CC)(CC)CC	inactive	inactive	–	–
CN(C)C(=O)COC(=O)Cc1ccc(OC(=O)c2ccc(N=C(N)N)cc2)cc1	inactive	–	-4.53% and -0.733%	–
Cc1oc(=O)oc1COC(=O)[C@@H]1N2C(=O)[C@@H](NC(=O)[C@H](N)c3ccccc3)[C@H]2SC1(C)C	inactive	inactive	–	–
CCCCC[C@H](O)/C=C/[C@@H]1[C@H]2C/C(=C/CCCC(=O)O)O[C@H]2C[C@H]1O	inactive	–	-21%	–
NCCCC[C@H](N[C@@H](CCc1ccccc1)C(=O)O)C(=O)N1CCC[C@H]1C(=O)O	inactive	–	-27.7%	–
CCOC(=O)[C@H](CCc1ccccc1)N[C@H]1CCCN2CCC[C@@H](C(=O)O)N2C1=O	inactive	–	-27.1%	–

Structure (SMILES)	Potency [1]	Potency [2]	activity change, negative = inhibition [2]	activity change, negative = cytotoxicity [1]
COc1ccc(C2C(=O)c3ccccc3C2=O)cc1	inactive	inactive	–	–
Cc1oc(=O)oc1CN1CCN(c2cc3c(cc2F)c(=O)c(C(=O)O)c2n3C(C)S2)CC1 (configuration not stated)	inactive	inactive	–	–
C[C@@H](O)[C@H]1C(=O)N2C(C(=O)O)=C(SCCN=CN)C[C@H]12	inactive	inactive	–	–
CCCCC(CC)CNC(=O)CC(C)OC(=O)CCC(=O)O (configuration not stated)	inactive	inactive	–	–
CC(N=C(NC#N)Nc1ccncc1)C(C)(C)C (configuration not stated)	inactive	–	-37.8%	–
NS(=O)(=O)c1cc(Cl)c(Cl)c(S(N)(=O)=O)c1	inactive	–	-0.105%	–
CCn1cc(C(=O)O)c(=O)c2cnc(N3CCCC3)nc21	–	–	0.588% [at 11.3 µM]	1.65% [at 11.3 µM] (inactive)
C[C@H]1C[C@@H]2[C@H]([C@@H](O)C[C@@]3(C)[C@H]2CC[C@]3(O)C(=O)CO)[C@@]2(C)C=CC(=O)C=C12	inactive	inactive	–	–
N#Cc1ccc(C(c2ccc(C#N)cc2)n2cncn2)cc1	inactive	–	0.824% and -10.9%	–
CN1[C@@H]2CC(OC(=O)[C@H](CO)c3ccccc3)C[C@H]1[C@@H]1O[C@@H]12 (some centres not stated)	inactive	inactive	–	–
CN(C)c1ccc2nc3ccc(=[N+](C)C)cc-3sc2c1	7.08 µM (active)	8.91 µM (active) and 7.08 µM (active)	–	–
O=C(COCCOCCOCC(=O)Nc1c(I)cc(I)c(C(=O)O)c1I)Nc1c(I)cc(I)c(C(=O)O)c1I	inactive	inactive	–	–
CC(C(=O)O)c1ccc2c(c1)CC(=O)c1ccccc1S2 (configuration not stated)	inactive	inactive	–	–
COc1ccc2cc([C@H](C)C(=O)O)ccc2c1	inactive	inactive	–	–
CCCCCCCCCCCCCCCCO	inactive	–	-7.94%	–
NCCCCCC(=O)O	inactive	–	-19.8% and -25.5%	–
COc1cc2c(Nc3ccc(Br)cc3F)ncnc2cc1OCC1CCN(C)CC1	inactive and 31.6 µM (active)	inactive	–	–
O=[N+]([O-])c1cncn1CCN1CCOCC1	inactive	–	-6.13%	–
CCCCCCCCCCCCCCCC(=O)OCCC1CCN(CCCN2c3ccccc3Sc3ccc(S(=O)(=O)N(C)C)cc32)CC1	inactive	–	-4.81%	–
Nc1ccc(S(=O)(=O)Nc2ccc(Cl)nn2)cc1	inactive	inactive	–	–
C/C=C1\[C@H]2C=C(C)C[C@]1(N)c1ccc(=O)[nH]c1C2	inactive	inactive	–	–
NS(=O)(=O)c1cc(-c2nn[nH]n2)c(NCc2cccs2)cc1Cl	inactive	–	-3.88%	–
Cc1onc(-c2ccccc2)c1-c1ccc(S(N)(=O)=O)cc1	inactive	–	-25.7% and -12.6%	–

Reference: PubChem BioAssay (NCATS)
